# Screens from PubChem BioAssay.
# CYP2C9 act – CYP2C9 (human) activation; P11712; recombinant CYP2C9, luciferin-H conversion, luminescence; stronger effect = higher value; factor 1 = untreated enzyme, 0 = blocked; activation factor at 5 µM; actives 1.4% (n = 96,000); AID 1024;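 active = activation factor of 2 or more for CYP2C9 at a 5 µM dose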;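 also: 0 = sulfaphenazole-blocked wells and 1 = vehicle-only wells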
# CYP2C9 inhib – blocks human cytochrome P450 2C9 | CYP2C9 Supersomes, luciferin-H conversion, luminescence | inhibition, % at 5 µM | actives 20% (n = 96,000) | AID 777;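 active = blocking of liver enzyme CYP2C9 beyond about 50% at 5 µM, limit read from the data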
# CYP2C19 inhib – inhibitors of human CYP2C19; actives 21% (n = 96,000); inhibition, % at 5 µM; CYP2C19 Supersomes, luciferin-H EGE luminescence, 30 min; P33261; AID 778;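 active = CYP2C19 inhibition above a set limit at 5 µM in the primary screen, cut at about 50% in these data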;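 also: plate controls were negative control wells for no effect and 2.5 mM tranylcypromine positive control for full effect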
# Target sequence (P33261 whole entry, looked up): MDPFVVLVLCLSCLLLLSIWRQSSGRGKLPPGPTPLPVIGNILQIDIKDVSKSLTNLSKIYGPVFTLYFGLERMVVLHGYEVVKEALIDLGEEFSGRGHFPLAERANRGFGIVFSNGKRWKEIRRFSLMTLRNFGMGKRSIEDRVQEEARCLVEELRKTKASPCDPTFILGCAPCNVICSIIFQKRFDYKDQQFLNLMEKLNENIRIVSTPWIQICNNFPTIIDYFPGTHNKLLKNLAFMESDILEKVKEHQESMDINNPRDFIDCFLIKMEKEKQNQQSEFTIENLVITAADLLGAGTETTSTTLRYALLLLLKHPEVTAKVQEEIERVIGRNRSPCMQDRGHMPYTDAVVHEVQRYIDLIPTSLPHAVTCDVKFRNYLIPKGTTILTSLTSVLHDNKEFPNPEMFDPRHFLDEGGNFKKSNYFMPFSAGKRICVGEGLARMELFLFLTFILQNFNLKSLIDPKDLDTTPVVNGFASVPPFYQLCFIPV
# CYP2C19 activ – activators of human cytochrome P450 2C19; activation factor at 5 µM; recombinant CYP2C19, luciferin-H EGE luminescence; stronger effect = higher value; 0 = fully inhibited enzyme, 1 = untreated enzyme; 96,000 tested, under 10 active;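 active = activation factor of at least 2 at 5 µM in the primary screen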;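 also: 0 = wells with 2.5 mM tranylcypromine and 1 = vehicle-only wells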
# Cav3 T inh – inhibitors of human Cav3.2 T-type calcium channel | Cav3.2-expressing cells, Fluo-4 calcium fluorescence FDSS; stronger effect = lower value | actives 4% (n = 100,000) | B-score at 10 µM | O95180;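 active = single-dose well whose peak fluorescence ratio is a statistical outlier from its plate by either plate-standardised score or position-corrected B-score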
# An asterisk follows results filed as active; x = not tested or not shown. A selection: hits, their analogues and other compounds. The true share with any hit is near 27%.
SMILES,CYP2C9 act,CYP2C9 inhib,CYP2C19 inhib,CYP2C19 activ,Cav3 T inh
COc1cc(-c2ccc3oc(-c4ccsc4)cc3c2)cc(OC)c1OC,x,x,x,x,0.19
COc1cccc(NC(=O)CSc2nnc(-c3cccc(OC(C)C)c3)n2N)c1,0.2,76*,42,0.6,-1.1
CCCCCCOC(=O)/C=C/c1c(C)[nH]c(=O)[nH]c1=O,0.9,10,18,0.8,-0.15
CCOC(=O)C(=O)c1csc(NC(=O)COc2ccc(N(C)S(=O)(=O)c3ccc(F)cc3)cc2)n1,0.4,59*,57*,0.4,-1.2
O=C(NCCc1c[nH]c2ccccc12)c1ccc(-n2cnnn2)cc1,3.1*,-211,53*,0.5,0.17
COc1ccc(-c2ccc(C#N)c(SCC(=O)OCc3ccccc3)n2)cc1OC,0.1,92*,22,0.8,-0.43
CCOc1ccc(NC(=O)c2ccccc2O)cc1,x,x,x,x,0.11
O=C1CC(c2ccc3c(c2)OCO3)CN1 (stereo not given),1.1,-8,-2,1,0.0064
COc1cc(C(=O)NC2=NCCS2)ccc1OCc1c(C)noc1C,0.4,60*,46,0.5,0.44
Cc1ccc(C)n1-n1c(C)nc2sc3c(c2c1=O)CCCCC3,0.9,8,11,0.9,-5.6*
O=C1C2CC=CCC2C(=O)N1c1n[nH]c(CCc2ccccc2)n1 (stereo not given),1.1,-14,10,0.9,-1.3
CCOC(=O)c1c(C)nc2sc3c(=O)n(-c4ccc(C(C)=O)cc4)cnc3c2c1-c1ccc(OC)cc1,0.2,76*,70*,0.3,-0.77
CCCn1c(NC(=O)c2ccccc2)nc2ccccc21,1.2,-22,3,1,-0.86
CC1CCN(C(=O)Cn2cc3c(n2)CCCC3)CC1,0.9,15,55*,0.4,0.29
C[C@@H](c1ncncc1F)[C@](O)(Cn1cncn1)c1ccc(F)cc1F,x,x,x,x,1.1
Cc1ccccc1OCC(=O)Nc1sc2c(c1C#N)CCC2,0.8,16,-7,1.1,0.55
COc1ccc(S(=O)(=O)N(C)CC(=O)Nc2c(F)cccc2F)cc1,1.8,-84,80*,0.2,0.55
O=C(CSc1nnc(-c2cccc(S(=O)(=O)N3CCCCC3)c2)o1)NCCC1=CCCCC1,0.6,36,13,0.9,0.86
CC1(c2ccc3noc(-c4ccc(Cl)cc4)c3c2)OCCO1,0.8,16,35,0.7,x
COc1ccc(-c2nc(N)nc(C)c2Oc2ccccc2Br)c(O)c1,0.1,94*,85*,0.1,-0.27
CCn1c(SCC(=O)c2ccc(O)c(O)c2)nnc1-c1ccccc1,0.8,24,98*,0,x
O=C(CSc1nnnn1-c1ccccc1)Nc1nsc(-c2ccc(Cl)cc2)n1,2.8*,-177,75*,0.3,-0.11
CCCCn1c(=O)[nH]c(=O)c2c1nc(-c1ccc(-c3ccccc3Br)o1)n2CC,0.5,47,15,0.9,0.11
O=C(CN1C(=O)NC2(CCCc3ccccc32)C1=O)N1CCN(C(=O)c2ccco2)CC1 (stereo not given),0.9,6,0,1,-0.17
Cc1noc(C)c1Cn1nc(C(=O)O)c2ccccc2c1=O,0.2,80*,36,0.6,x
SMILES,CYP2C9 act,CYP2C9 inhib,CYP2C19 inhib,CYP2C19 activ,Cav3 T inh
O=C(N1CCOCC1)C(F)(F)C(=O)N1CCOCC1,0.9,10,-3,1,0.28
Cc1cc(NC(=O)c2cccs2)n(-c2ccccc2)n1,0.6,36,70*,0.3,-0.77
CCOC(=O)c1c(C)n(O)c2ccc(Cl)cc2c1=O,1,4,6,0.9,0.75
COc1ccc(NC(=O)CN2CCOCC2)cc1,1,-3,40,0.6,0.48
CSc1ccc(-c2nnn(Cc3ccc(C)cc3)n2)cc1,0.8,20,62*,0.4,-0.41
CCOC1(C(F)(F)F)NC(=O)N(Cc2ccc(OC)cc2)C1=O (stereo not given),0.9,14,38,0.6,-0.36
Cc1sc2nc(CN3CCOCC3)nc(Oc3ccc(NC(=O)c4ccco4)cc3)c2c1C,x,x,x,x,0.092
Cc1cc(C)n(-c2cc(-n3nc(C)cc3C)ncn2)n1,1.2,-17,43,0.6,-2.5
Cc1ccccc1NC(=S)NC1CC2CCC(C1)N2Cc1ccco1 (stereo not given),1.1,-6,-8,1.1,0.087
